Among all 69,000 compounds or so, about 30 (0.04%) showed an effect of 50% or more. For the sample, strong results were picked, then their nearest neighbours and some compounds at random.

This assay deals with T1, Histidine--tRNA ligase (Trypanosoma cruzi (strain CL Brener)) (UniProt Q4DA54).
T1 sequence (whole entry): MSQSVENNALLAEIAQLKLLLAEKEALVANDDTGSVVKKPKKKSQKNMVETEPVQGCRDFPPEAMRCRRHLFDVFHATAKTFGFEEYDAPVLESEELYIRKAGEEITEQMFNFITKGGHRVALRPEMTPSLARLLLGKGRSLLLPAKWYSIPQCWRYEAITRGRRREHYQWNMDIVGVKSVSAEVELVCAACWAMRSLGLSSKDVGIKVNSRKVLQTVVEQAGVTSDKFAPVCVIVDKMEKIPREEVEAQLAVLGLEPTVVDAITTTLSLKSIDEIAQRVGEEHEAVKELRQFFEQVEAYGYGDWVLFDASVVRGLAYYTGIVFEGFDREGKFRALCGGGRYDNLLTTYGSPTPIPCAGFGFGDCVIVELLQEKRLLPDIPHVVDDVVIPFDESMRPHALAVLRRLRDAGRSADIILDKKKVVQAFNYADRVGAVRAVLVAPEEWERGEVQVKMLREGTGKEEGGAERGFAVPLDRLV
As to the kind of experiment: Trypanosoma cruzi histidyl tRNA synthetase (Tc-HisRS). Set-up: scale not given: direction of the effect not stated beside the values. Format: functional. Conditions: 30 µM.
As to `O=C(c1cnccn1)N1C[C@@H]2CCN(c3cccnc3)C[C@@H]2C1`, the Percent Effect was 2.96%.

Turning to `COc1ccc(C2CC(=O)Nc3nc(N4CCOCC4)sc32)cc1` (stereo unspecified), the Percent Effect turned out to be -2.48%.

Consider `COCCN1C[C@@H]2CN(C(=O)[C@H]3CCCO3)C[C@@H]2C1=O`, for which the Percent Effect is 0%. The same measure for `O=C(c1ccccn1)N1C[C@@H]2CC[C@H](C1)N(C(=O)CCc1cccs1)C2`: 5.02%; for `O=C(c1ccsc1)N1C[C@H]2CN(Cc3cccc(F)c3)C(=O)[C@H]2C1`: 7.84%. With `CNc1cc(-c2ccc(COCCN)cc2)c2cc[nH]c2n1` the figure was 4.88%. With `Cc1cccc(CN2CC[C@@H]3[C@@H](CO[C@H]3CNc3ncccn3)C2)n1` the figure was 10.5%.

In the case of `CC(C)NC(=O)[C@H]1C[C@@H]2[C@@H](C1)OCCN2Cc1cccs1`, the Percent Effect is 3.48%. With `O=C(c1ccco1)N1CCO[C@@H]2CN(Cc3nccs3)CC[C@@H]2C1` the figure was 2.21%; with `CN1CCCCC1c1ncc2c(n1)CCN(Cc1ccc(Cl)c(F)c1)C2` (stereo unspecified), 30%.

On to `c1ccc(CNc2ncc(CN3CCCN4CCC[C@H]4C3)cn2)cc1`, for which the Percent Effect was 48.1%.

`O=C1O[C@@H]2CN(Cc3ccccc3F)C[C@@H]2N1CCCN1CCOCC1`: the Percent Effect stood at 10.2%. With `CCCn1cc(NC(=O)c2ccc(S(=O)(=O)CC)cc2)ccc1=O` the figure was 35%. With `CSc1ncccc1C(=O)N1C[C@H]2CC[C@@H]1CN(c1ncccn1)C2`, the Percent Effect stood at 1.67%.

For the compound `CC(=O)N1CCN(c2ccc3ccc(C(=O)NC4CCCC4)cn23)CC1`, the Percent Effect came to 59.4%.

In the case of `CCS(=O)(=O)N1Cc2c(Cn3ccnc3)nn(C)c2C1`, the Percent Effect is 2.67%.

As for `CCCN1CC[C@@H]2[C@@H](CO[C@H]2CNC(=O)c2nccn2C)C1`, the Percent Effect was 3.09%. With `C1CC(CN2C[C@@H]3C[C@@H](c4nnc(C5CC5)o4)O[C@@H]3C2)C1` the figure was 0%. The same measure for `O=C(NC1CC1)N1C[C@H]2CN(Cc3cccc(F)c3)C(=O)[C@H]2C1`: 5.88%; for `O=C(NCc1ccco1)[C@H]1CC[C@@H]2[C@@H](CCN2C2CCC2)O1`: 8.54%; for `c1cnc(N2CCC3(CC2)CN(CC2CC2)c2ccccc23)nc1`: 66.2%. With `CNc1nc2c(s1)C(c1cccc(Cl)c1Cl)CC(=O)N2` (stereo unspecified) the figure was 34.8%.

In the case of `Cn1cc(NC(=O)N2CCC2c2ccccc2)ccc1=O` (stereo unspecified), the Percent Effect came out at 22.6%.

As to `CN(C)C(=O)CN1C[C@H]2CCN(C(=O)c3ccccc3)CC[C@H]2S1(=O)=O`, the Percent Effect turned out to be 4.3%.

On to `Cn1nccc1C(=O)N1CCN(C(=O)C2CC2)[C@@H]2CS(=O)(=O)C[C@@H]21`, for which the Percent Effect was found to be 4.47%. The same measure for `Cc1noc(C)c1CN1CCO[C@H]2CN(Cc3ccc(F)cc3)C[C@H]21`: 7.2%; for `NCC1CCN(C2CCN(c3ccc(-c4ccco4)cc3)CC2)C1` (stereo unspecified): 50.6%. The same measure for `CC(C)NC(=O)[C@H]1C[C@@H]2CN(C(=O)NCc3ccccc3)C[C@H]1O2`: 9.09%; for `CCc1cc(N[C@H]2CC[C@@H](N)CC2)n2nc(C)c(C)c2n1`: 1.34%; for `Cc1ccc(N2CCC3(CC2)COCCN(c2nccs2)C3)nn1`: 62.3%. With `CC1=CC[C@@H]2CN(C(=O)c3ccc(-c4nnn(C)n4)cc3)C[C@@H]2C1` the figure was 0.8%; with `CCC1=N[C@@]2(CC[C@@H]3CN(C(=O)NCc4ccccc4)C[C@@H]32)C(=O)N1C`, 3.83%. As to `CN(CC1CC1)c1ccc2ccc(C(=O)NC3CCCCC3)cn12`, the Percent Effect was found to be 42.8%. With `O=C(O)c1cncc(Cc2cccc(F)c2)c1` the figure was 5.64%.

In the case of `COc1ccc(CN2C[C@H]3CC[C@](O)(c4ccc(C)cn4)[C@H]3C2)c(F)c1`, the Percent Effect came to -0.54%. `COc1cccc(C2CC(=O)Nc3nc(N)sc32)c1OC` (stereo unspecified): the Percent Effect came to 70.7%. For the compound `COc1cccc(-c2ncc(CN3CC[C@H]4CC[C@@H](C3)N4)s2)c1`, the Percent Effect stood at 7.88%. With `O=C1CC(c2ccccc2Br)c2sc(N3CCOCC3)nc2N1` (stereo unspecified) the figure was 16.1%. With `O=C(C1CCCC1)N1C[C@@H](c2ccsc2)[C@@H]2CN(C3CCCC3)CC[C@@H]21` the figure was 41.7%; with `O=C(C1CCC1)N1CC[C@@H]2CN(Cc3cccnc3)S(=O)(=O)[C@@H]2CC1`, 11.6%; with `O=C(CCc1ccccc1)N[C@H]1CC[C@@]2(CCC(=O)N2)CC1`, 9.71%. The same measure for `CN(C)C(=O)[C@H]1C[C@H]2OCC[C@H]2N(Cc2ccc3ccccc3n2)C1`: 12.8%. As to `COc1ccc(C(C)C)cc1C1CC(=O)NCc2nc(N(C)C)sc21` (stereo unspecified), the Percent Effect was 7.85%.

Turning to `COc1cccn(CC(=O)N2CCCC3(CCOCC3)C2)c1=O`, the Percent Effect was determined as 9.9%. The same measure for `O=C(O)[C@]12CCCN(CC3CCOC3)C[C@H]1CN(c1ncccn1)C2` (stereo partly specified): -2.21%. Turning to `COCCNC(=O)c1ccc2ccc(N3CCN(CC4CC4)CC3)n2c1`, the Percent Effect came to 38.8%. With `COCCN1CCN(c2ccc3ccc(C(=O)NC4CC4)cn23)CC1` the figure was 35%; with `CC1CCN(c2ccc(C(=O)N3CCCC3c3ccc[nH]3)cn2)CC1` (stereo unspecified), 66.8%; with `O=C(OCc1ccccc1)N1CC[C@H]2CC(CO)O[C@@H]2C1` (stereo partly specified), -3.09%. With `Cc1cc(C(=O)N2C[C@@H]3COC[C@]3(c3nnc(C)o3)C2)on1` the figure was 0.99%. On to `Cc1ccsc1C(=O)N1C[C@@H]2CN(Cc3ccoc3)CCO[C@@H]2C1`, for which the Percent Effect was 3.87%. The same measure for `CC(C)c1nc(CNC2CCCN(c3cccnn3)C2)no1` (stereo unspecified): 50.6%; for `O=C1CC(c2ccccc2C(F)(F)F)c2sc(N3CCOCC3)nc2N1` (stereo unspecified): 33.5%. With `CNc1nc2c(s1)C(c1c(Cl)cccc1Cl)CC(=O)N2` (stereo unspecified) the figure was 31.5%. With `CCCn1cc(NC(=O)c2ccncc2)ccc1=O` the figure was 38.3%; with `Cc1noc([C@@H]2C[C@H]3OCC[C@H]3N(Cc3cc(C)c(C)o3)C2)n1`, 8.87%.

In the case of `Cc1ncccc1NC(=O)[C@@H]1CCO[C@@H]2CCN(c3ccccc3)C[C@@H]21`, the Percent Effect came to 7.26%. Regarding `CCOc1ccc(CCC(=O)N2CC[C@H]3C(=O)NCCO[C@H]3C2)cc1`, the Percent Effect worked out at 3.45%.

Take `CC(C)COC[C@@H]1CC[C@H]2[C@H](CCN2C(=O)c2ccncc2F)O1`: the Percent Effect was determined as -2.8%. The same measure for `Cc1ccc(N2CC[C@H]3O[C@H](C(=O)N4CCCCO4)CC[C@H]32)nn1`: -1.11%.

With `O=C(CC1CC1)N[C@@H]1CN(C(=O)c2cccs2)C[C@@H]2CCCO[C@@H]21`, the Percent Effect turned out to be 0%. The same measure for `CCN(CC)CCNC(=O)CCc1c(C)nn(-c2ccccc2Cl)c1C`: 0%; for `Cc1cnc(N2CC[C@@H]3OC(COCC(=O)N(C)C)CC[C@@H]32)nc1` (stereo partly specified): -0.614%. The same measure for `Cc1ccc(N2CC3(CCN(c4nccs4)C3)C2)nn1`: 4.96%. The same measure for `CCN(CC)CCNC(=O)CCc1c(C)nn(-c2ccc(Cl)cc2)c1C`: 2.27%; for `COc1ccc(N2Cc3nc(N4CCCC4)ncc3C2=O)cc1Cl`: -3.73%; for `c1ccc2c(c1)N(CC1CCOC1)CC21CCN(c2cnccn2)CC1` (stereo unspecified): 29.6%.

Turning to `CC(=O)N1C[C@@H]2CC[C@H](C1)N(S(=O)(=O)c1ccc(F)cc1Cl)C2`, the Percent Effect is 3%. The same measure for `O=C1[C@H]2CC[C@H](CN(Cc3nnc(C4CC4)o3)C2)N1Cc1cscn1`: 8%; for `CCn1ncc(CN2C[C@@H]3CCCN3C[C@@H]2CCSC)c1C`: 8.99%. With `Cc1ccc(CN2C[C@@H]3COC[C@]3(COc3ccc(C#N)cn3)C2)o1`, the Percent Effect was 4.39%. The same measure for `CCc1nccn1CC(=O)N1C[C@H]2CC[C@@H]1CN(c1ncccn1)C2`: 5.46%; for `O=C1[C@@H]2CCN(Cc3ccc(F)cc3)C[C@@H]2OCCN1c1cccnc1`: 8.02%.

For `CN(C)CCO[C@H]1CN(C(=O)c2ccc(C#N)cc2)[C@@H]2COC[C@H]12`, the Percent Effect worked out at 15.7%. With `O=C(Nc1cccnc1)[C@H]1CO[C@H]2CCN(c3ncc(F)cn3)C[C@H]2C1` the figure was 8.11%. In the case of `CS(=O)(=O)N1CCN(c2ccc3ccc(C(=O)NC4CC4)cn23)CC1`, the Percent Effect was 52.4%.

For `CC(C)N1[C@H](Cn2cncn2)C[C@@H]2CN(Cc3ccsc3)CC[C@@H]21`, the Percent Effect turned out to be 0%. The same measure for `Cc1cc(CN2CC[C@H]3C(=O)N(c4ccccc4)CCO[C@H]3C2)no1`: 7.1%; for `O=C(c1ccco1)N1CC[C@H]2[C@H]1CC(=O)N2c1cccnc1`: 0%. With `Cn1nc(Cn2ccnc2)c2c1CN(c1nccs1)C2` the figure was 66.7%; with `CN(C)C(=O)[C@@H]1CCO[C@@H]2CCN(Cc3ccccc3)C[C@@H]21`, 5.88%. With `CO[C@H]1[C@@H]2CC[C@H]1CN(c1nc(C)nc3ccsc13)C2`, the Percent Effect amounted to -6.52%. Consider `O=C1CC[C@@H]2[C@@H](CCN2C(=O)C2CCOCC2)N1CC1CC1`, for which the Percent Effect came to 0%. With `O=C(CO[C@@H]1CC[C@H]2[C@H]1OCCN2Cc1ccccn1)N1CCCC1` the figure was 7.53%; with `O=C(NCc1ccccc1)[C@H]1C[C@@H]2CN(S(=O)(=O)C3CC3)C[C@H]1O2`, 6.01%; with `O=C(N1CCOCC1)[C@@]12CCO[C@@H]1CCN(CC1CCCC1)C2`, 0%.

`COc1ccc(CNC(=O)Nc2ccc(=O)n(C)c2)cc1`: the Percent Effect worked out at 76.6%. Take `CN(Cc1cccnc1)C[C@H]1OC[C@@H]2CCN(c3ncccn3)C[C@@H]21`: the Percent Effect turned out to be -3.09%. The same measure for `CS(=O)(=O)NC[C@]12COC[C@H]1CN(C(=O)C1CCSCC1)C2`: -6.35%. `Cn1ccnc1CN1C[C@H]2CN(S(=O)(=O)c3ccccc3)CCN2C1=O`: the Percent Effect is -1.49%. With `COc1ccc(OC)c(C2CCN(CC(C)(C)N3CCOCC3)C2)c1` (stereo unspecified) the figure was 8.29%.

As to `CC(C)=CCN1CCN(Cc2nc3ccccc3[nH]2)[C@H]2CS(=O)(=O)C[C@H]21`, the Percent Effect stood at 4.35%. With `Cc1ccc(C(=O)N2CC[C@@H]3[C@H]2CCC(=O)N3c2ccccc2)o1` the figure was 2.73%; with `COc1cccn(CC(=O)N2CCCC3(CCCCC3)C2)c1=O`, 76.2%; with `Cc1cccnc1CN1CCN(CC(=O)N(C)C)[C@@H]2CS(=O)(=O)C[C@@H]21`, 7.03%. For `Cc1ccc(N2CCCC3(COCCN(c4nccs4)C3)C2)nn1` (stereo unspecified), the Percent Effect was 12.4%. The same measure for `COc1ccc(OC)c(C2CC(=O)Nc3nc(N4CCOCC4)sc32)c1` (stereo unspecified): 75.8%; for `CC1CCN(c2ccc(C(=O)N3CCCC3c3nncn3C)cn2)CC1` (stereo unspecified): 3.87%.

For `NCC1Cc2cc(-c3nccc(N4CCC(O)CC4)n3)cc(Cl)c2O1` (stereo unspecified), the Percent Effect was found to be 53.1%. The same measure for `O=C1CC[C@H]2[C@H](CCN2C(=O)C2CCCO2)N1Cc1ccncc1` (stereo partly specified): -3.83%; for `c1cnc(N2C[C@@H]3COC[C@]3(COCC3CCCC3)C2)nc1`: 14.3%; for `O=C(NCc1cnn2cccnc12)c1cccc(CC2CCNCC2)c1`: 85.5%. As for `CCn1ncnc1C1CC(=O)NCc2nc(N3CCOCC3)sc21` (stereo unspecified), the Percent Effect was 9.45%.

For the compound `CCOC(=O)[C@]12CCCN(Cc3nccs3)C[C@H]1CN(S(C)(=O)=O)C2`, the Percent Effect amounted to 6.45%. With `Cn1cc(NC(=O)NCc2ccsc2)ccc1=O` the figure was 72.7%. The same measure for `CNC1CCN(C2CCN(c3ccc(-c4ccco4)cc3)CC2)CC1`: 35.3%.

These data come from ChEMBL document CHEMBL3988442, “University of Dundee, Small-Polar-MMV Screening Library” (2021).
